Bioassay records deposited in PubChem by The Scripps Research Institute Molecular Screening Center.
GPR151 activ: human GPR151 activation; activation, % at 11.2 µM; 650,000 tested, 1% active; Q8TDV0; PathHunter beta-arrestin GPR151 cells, luminescence; in the data active = activation above about 4.9%
Target sequence (Q8TDV0 whole entry, looked up): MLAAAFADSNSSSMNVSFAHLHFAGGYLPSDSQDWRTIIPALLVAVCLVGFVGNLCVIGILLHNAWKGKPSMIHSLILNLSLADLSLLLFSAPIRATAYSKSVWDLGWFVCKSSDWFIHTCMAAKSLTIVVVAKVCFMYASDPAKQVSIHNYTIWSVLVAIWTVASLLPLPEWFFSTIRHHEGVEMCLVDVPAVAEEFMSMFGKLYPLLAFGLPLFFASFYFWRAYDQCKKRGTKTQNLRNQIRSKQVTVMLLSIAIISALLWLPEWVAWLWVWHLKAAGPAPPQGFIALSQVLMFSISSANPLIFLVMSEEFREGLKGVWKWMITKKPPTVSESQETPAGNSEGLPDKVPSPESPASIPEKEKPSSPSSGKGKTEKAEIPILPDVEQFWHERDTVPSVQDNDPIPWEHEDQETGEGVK
MITF primary: inhibitors of human MITF; AlphaScreen MITF homodimerization, bead proximity signal; inhibition, % at 2.6 µM; 650,000 tested, 0.91% active; AID 1259374; in the data active = inhibition above about 50%
TEAD-YAP block: TEAD-YAP interaction inhibition | inhibition, % at 9.12 µM | 640,000 tested, 1.4% active | HEK-TIYL cells, TEAD-Gal4/YAP UAS-luciferase luminescence; in the data active = inhibition above about 32%
FBW7 act: activators of human E3 ligase FBW7 | Q969H0 | AlphaScreen FBW7–phospho-cyclin E peptide binding, activator screen | normalized activity (activation), % at 26.1 µM | 650,000 tested, 0.13% active; in the data active = normalized activity above about 1.9%;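 note: purified mutant Fbw7 with reduced substrate affinity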
GPR151 conf act: confirmation of human GPR151 activators; shares compounds with GPR151 activ; GPR151 PathHunter beta-arrestin cells, luminescence, 90 min; % of EA-reagent control over plate median; activation, % at 11.2 µM; 6,700 tested, under 10 active; AID 1508609;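 active = mean percent activation across replicates above the confirmation screen cutoff of 4.91%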
GPR119 counter: GPR119 activation, counter-screen for GPR151 activators; AID 1508611; 6,700 tested, 0.3% active; GPR119 PathHunter beta-arrestin cells, luminescence, 90 min; 0 = compound-well median, 100 = enzyme-acceptor control; activation, % at 11.2 µM; shares compounds with GPR151 activ;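 active = mean percent activation in the counterscreen above 29.09%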;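 note: counterscreen on off-target GPR119 to flag nonselective hits from the GPR151 activator screen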
Hits are given with their value; i = inactive; nt = no result shown. In the library only some 3.5% were active in any assay of this set; here they are far more common.

SMILES	GPR151 activ	MITF primary	TEAD-YAP block	FBW7 act	GPR151 conf act	GPR119 counter
C[C@H](Nc1ccc(C(F)(F)F)cc1[N+](=O)[O-])C(=O)OCC(=O)Nc1sccc1C#N	i	i	i	i	nt	nt
Nc1c(C(=O)Nc2ccc3c(c2)OCCO3)sc2nc3cc4c(cc3cc12)OCCO4	i	i	i	i	nt	nt
CC(C)(C)C1=NN(CC(=O)Nc2nccs2)C(=O)c2cc3ccccc3n2C1	6.1	i	i	i	i	i
CC1CCCCN1C(=O)Cc1noc2ccccc12 (stereo unspecified)	i	i	i	i	nt	nt
c1ccc(OCCNc2nc(N3CCOCC3)nc3c2ncn3-c2ccccc2)cc1	i	i	i	i	nt	nt
COc1cccc2cc(C(=O)C3=C(O)C(=O)N(Cc4ccco4)C3c3cccnc3)oc12 (stereo unspecified)	5.4	i	i	i	i	i
CC(Oc1ccccc1)C(=O)Nc1ccccc1O (stereo unspecified)	5.3	i	i	i	i	i
O=C(NC1CC1)c1ccc(-c2ncc(C(=O)NCCO)s2)cc1	i	i	i	i	nt	nt
NS(=O)(=O)c1ccc(N/N=C/C(Br)=C/c2ccccc2)c([N+](=O)[O-])c1	i	i	i	i	nt	nt
C/C(CCC(=O)OC[C@H]1O[C@H](C#Cc2ccccc2)C=C[C@@H]1Oc1ccc(C)cc1)=N\O[C@H](C)CN1CCCc2nc(C)c(C)cc21	7.0	i	nt	i	i	i
CCc1nc(SCc2cccnc2)c2c(=O)n(C)c(=O)n(C)c2n1	8.2	i	i	i	i	i
C=CCN(C#N)c1nc(OC)nc(N2CCCC2)n1	14	i	i	i	i	i
COc1cc2c(cc1C1NC(=S)NC(C)=C1C(=O)N(C)C)CCCC2 (stereo unspecified)	8.9	i	i	i	i	i
CCN(CC)c1ccc(-n2c(C)cc(C=C3C(=O)NC(=O)NC3=O)c2C)cc1	i	i	i	i	nt	nt
O=[N+]([O-])c1cc(CNCc2ccccc2)ccc1N1CCCCC1	5.6	i	i	i	i	i
O=C(NCCc1nc(-c2cccnc2)n[nH]1)C1(c2ccc(F)cc2)CCCC1	i	i	i	i	nt	nt
Cc1nn(C)c(C)c1-c1nc(Nc2ccccc2)c2ncn(-c3ccsc3)c2n1	i	i	i	i	nt	nt
CN1C(=O)/C(=C/c2ccccc2OS(C)(=O)=O)SC1=S	5.7	i	i	i	i	i
CC(C)(C)c1csc(NC(=O)c2cc([N+](=O)[O-])ccc2Cl)n1	7.1	i	i	i	i	i
CC(C)CC(NC(=O)C(C)NC(=O)CNC(=O)C(NC=O)C(C)C)C(=O)NC(C)C(=O)NC(C(=O)NC(C(=O)NC(C(=O)NC(Cc1c[nH]c2ccccc12)C(=O)NC(CC(C)C)C(=O)NC(Cc1c[nH]c2ccccc12)C(=O)NC(CC(C)C)C(=O)NC(Cc1c[nH]c2ccccc12)C(=O)NC(CC(C)C)C(=O)NC(Cc1c[nH]c2ccccc12)C(=O)NCCO)C(C)C)C(C)C)C(C)C (stereo unspecified)	24	i	84	i	14	113
CC(C)C[C@@H]1NC(=O)[C@@H]2C[C@H](NCc3ccc(C(C)C)cc3)CN2C1=O	i	i	i	i	nt	nt
O=c1ccc2ccc(OCc3cc([N+](=O)[O-])cc4c3OCOC4)cc2o1	i	i	i	i	nt	nt
Cn1c(SCC(=O)Nc2ccc(Br)cc2)nnc1-c1ccc(N)cc1	5.3	i	i	i	i	i
COCCCNc1c2c(nc3nnnn13)CCCC2	6.1	i	i	i	i	i
CCOc1ccc(C2=NC(c3ccc(OC)cc3)NC(c3ccccc3O)C2)cc1 (stereo unspecified)	6.4	i	i	i	i	i
SMILES	GPR151 activ	MITF primary	TEAD-YAP block	FBW7 act	GPR151 conf act	GPR119 counter
CCOC(=O)C1=C(C)N=c2s/c(=C\c3cc4c(cc3Br)OCO4)c(=O)n2C1c1ccccc1 (stereo unspecified)	i	i	i	i	nt	nt
COc1ccc2c(c1)CC(C(=O)Nc1nc3ccc(-c4cn[nH]c4)cc3s1)CO2 (stereo unspecified)	i	i	i	i	nt	nt
c1cncc(CNc2cccc(-c3nc4ccccc4o3)c2)c1	i	i	i	i	nt	nt
Cc1ccc(C(=O)OCC(=O)c2ccc([N+](=O)[O-])cc2)cc1N1C(=O)c2ccccc2C1=O	i	i	i	i	nt	nt
COc1cc(OC)c(/C=C2/NC(=O)N(Cc3ccc(F)cc3)C2=O)c(OC)c1	6.2	i	i	i	i	i
Cc1cc(OCCCNC(C)(C)C)ccc1Cl	i	i	i	i	nt	nt
O=C(NCc1ccco1)N1CCCN(Cc2nc3ccccc3[nH]2)CC1	i	i	i	i	nt	nt
CCc1ccc(-c2nc3cc(NC(=S)NC(=O)c4ccco4)ccc3o2)cc1	i	i	i	i	nt	nt
Cc1ccccc1C(=O)N(CC(=O)Nc1sc(C)c(C)c1C(N)=O)C1CCCCC1	i	i	i	i	nt	nt
COc1ccc(/C=N/NC(=O)CNC(=O)c2ccccc2Br)cc1OC	7.6	i	i	i	i	i
O=C(Nc1nc(-c2ccc(I)cc2)cs1)c1ccc(Cl)s1	5.5	i	i	i	i	i
